Among the test systems are HCT-15 colon; HT29 colon; SNB-75 CNS; SNB-19 CNS; U251 CNS; PC-3 prostate; SK-MEL-5 melanoma; UACC-62 melanoma; LOX IMVI melanoma; SK-MEL-28 melanoma; SK-MEL-2 melanoma; EKVX NSCLC; SN12C renal; UO-31 renal; TK-10 renal; ACHN renal; CAKI-1 renal; A498 renal; CCRF-CEM leukemia; MOLT-4 leukemia.
Holding throughout (assay): NCI-60 one-dose screen, 48 h (100 = growth as untreated, 0 = no growth, -100 = all killed)
Holding throughout (conditions): 10 µM unless noted

“And” between values parts separate entries of the source, which are not always exact repeats. Equal values may be shown once. About 83,000 compounds went through this panel and 20% of them were active in at least one assay; those are over-represented in the sample as a whole.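 Note: values are percent growth. 100 is the growth of untreated cells, values between 100 and 0 indicate rising inhibition; between -100 and 0 indicates cell death.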 Where a structure was tested more than once in an assay, its records may differ in their call. The source made the active and inactive calls. How the source made its calls: active means growth percent below 10; inactive means the rest.

As for `O=C1c2ccccc2C(=O)N1/N=C/c1ccc2c(c1)OCO2`, the growth with HCT-15 colon was 98.2% (inactive); in the test with HT29 colon, 94.3% (inactive); with SNB-75 CNS, 104% (inactive); with SNB-19 CNS, 93% (inactive); with U251 CNS it was 99.8% (inactive); in the test on PC-3 prostate, 74.1% (inactive). Further, the growth is 105% (inactive) with SK-MEL-5 melanoma; 90.3% (inactive) in the test on UACC-62 melanoma; 100% (inactive) in the test with LOX IMVI melanoma; 103% (inactive) in the test on SK-MEL-28 melanoma; 95.1% (inactive) in the test with SK-MEL-2 melanoma; 116% (inactive) with EKVX NSCLC. Also, the growth in the test on SN12C renal was 86.3% (inactive); in the test with UO-31 renal, 81.2% (inactive); in the test on TK-10 renal, 102% (inactive); with ACHN renal, 94.2% (inactive); in the test with CAKI-1 renal, 110% (inactive); in the test with A498 renal, 81.4% (inactive). The results for the growth in the test on CCRF-CEM leukemia and in the test with MOLT-4 leukemia were 93.1% (inactive) and 86.3% (inactive), respectively.

Turning to `Cc1ccc(S(=O)(=O)Nc2nc3ccccc3nc2Nc2ccc3nsnc3c2)cc1`, the growth in the test with HCT-15 colon was 32% (inactive) and 58.6% (inactive); in the test with HT29 colon, 47.5% (inactive) and 63.2% (inactive); in the test with SNB-75 CNS, 63.3% (inactive) and 65.9% (inactive); with SNB-19 CNS, 47.7% (inactive) and 47.6% (inactive); with U251 CNS, 26.1% (inactive) and 40.1% (inactive); with PC-3 prostate, 42.8% (inactive) and 27.3% (inactive). The growth was 18.7% (inactive) and 13.7% (inactive) in the test with SK-MEL-5 melanoma; 19% (inactive) and 12.8% (inactive) with UACC-62 melanoma; 65.8% (inactive) and 47% (inactive) in the test with LOX IMVI melanoma; 49.8% (inactive) and 51.6% (inactive) in the test with SK-MEL-28 melanoma; 7.36% (active) in the test on SK-MEL-2 melanoma; 46.5% (inactive) and 49.7% (inactive) in the test on EKVX NSCLC. Further, the growth in the test with SN12C renal was 50.9% (inactive) and 34.8% (inactive); in the test with UO-31 renal it was 43.6% (inactive) and 22.3% (inactive); in the test on TK-10 renal, 35.4% (inactive) and 53.3% (inactive); in the test with ACHN renal, 54.5% (inactive) and 61% (inactive); in the test with CAKI-1 renal, 59.2% (inactive) and 31.3% (inactive); in the test on A498 renal it was 56.7% (inactive) and 11.7% (inactive). Further, the growth in the test on CCRF-CEM leukemia is 44.2% (inactive); in the test with MOLT-4 leukemia, 35.3% (inactive) and 45.3% (inactive).

Take `O=C(CCl)c1ccc2c(c1)Nc1ccccc1S2`: the growth in the test with HCT-15 colon was 85.1% (inactive) and 21.2% (inactive); with HT29 colon it was 101% (inactive) and 95.6% (inactive); in the test on SNB-75 CNS, 88.6% (inactive) and 102% (inactive); in the test with SNB-19 CNS it was 99.7% (inactive) and 98% (inactive); with U251 CNS, 98% (inactive) and 92% (inactive); with PC-3 prostate, 92.8% (inactive) and 104% (inactive). Further, the growth was 94.1% (inactive) and 99.5% (inactive) in the test on SK-MEL-5 melanoma; 87.5% (inactive) in the test on UACC-62 melanoma; 79.1% (inactive) and 48.2% (inactive) in the test on LOX IMVI melanoma; 106% (inactive) and 115% (inactive) in the test with SK-MEL-28 melanoma; 80.5% (inactive) and 72.5% (inactive) with SK-MEL-2 melanoma; 98.6% (inactive) in the test with EKVX NSCLC. For the same molecule, the growth in the test with SN12C renal was 104% (inactive) and 93.8% (inactive); in the test with UO-31 renal, 97.7% (inactive) and 81% (inactive); in the test with TK-10 renal, 95.5% (inactive); with ACHN renal, 104% (inactive) and 92.4% (inactive); with CAKI-1 renal, 98.4% (inactive); with A498 renal it was 84.1% (inactive) and 77.2% (inactive). The growth in the test with CCRF-CEM leukemia was 53.7% (inactive) and 50.5% (inactive); with MOLT-4 leukemia, 46.3% (inactive) and 48.5% (inactive).

As to `COC(=O)/C=C/c1cc(O)c2c(c1)C(C(=O)OC)C(c1ccc(O)c(O)c1)O2` (centres undefined), the growth in the test with HCT-15 colon was 16.7% (inactive) and 16.2% (inactive); in the test on HT29 colon it was 22.8% (inactive) and 16.3% (inactive); with SNB-75 CNS, 52.9% (inactive) and 37.5% (inactive); with SNB-19 CNS, 35.7% (inactive) and 37.2% (inactive); in the test on U251 CNS, 20.7% (inactive) and 14.9% (inactive); with PC-3 prostate, 20.3% (inactive) and 17% (inactive). The growth with SK-MEL-5 melanoma was 3.62% (active) and -13.7% (active); with UACC-62 melanoma, 25.9% (inactive) and 31.2% (inactive); in the test with LOX IMVI melanoma, 20.8% (inactive) and 16.3% (inactive); in the test with SK-MEL-28 melanoma it was 55.3% (inactive) and 53% (inactive); in the test with SK-MEL-2 melanoma, 50.6% (inactive) and 49.3% (inactive); in the test on EKVX NSCLC, 35.2% (inactive) and 38.2% (inactive). The growth with SN12C renal is 29.5% (inactive) and 24.6% (inactive); in the test with UO-31 renal, 38.1% (inactive) and 40.4% (inactive); with TK-10 renal, 55% (inactive) and 51.8% (inactive); in the test with ACHN renal, 26.2% (inactive) and 27.2% (inactive); in the test on CAKI-1 renal it was 17.5% (inactive) and 18.5% (inactive); in the test with A498 renal, 18.2% (inactive) and 6.71% (active). Further, the growth in the test with CCRF-CEM leukemia is 13.5% (inactive) and 16% (inactive).

In the case of `Cc1nnc(NC/C=C/c2ccccc2)s1`, the growth with HCT-15 colon was 98.3% (inactive) and 104% (inactive); with HT29 colon, 107% (inactive) and 116% (inactive); in the test on SNB-75 CNS, 86.3% (inactive) and 103% (inactive); in the test on SNB-19 CNS, 108% (inactive) and 113% (inactive); with U251 CNS, 97.8% (inactive); in the test with PC-3 prostate, 94% (inactive) and 99.5% (inactive). The growth in the test on SK-MEL-5 melanoma is 101% (inactive) and 102% (inactive); with UACC-62 melanoma, 104% (inactive); with LOX IMVI melanoma, 96.1% (inactive) and 97.5% (inactive); in the test with SK-MEL-28 melanoma, 104% (inactive) and 103% (inactive); in the test with SK-MEL-2 melanoma it was 122% (inactive); in the test with EKVX NSCLC, 101% (inactive). Besides, the growth with SN12C renal was 105% (inactive) and 108% (inactive); in the test with UO-31 renal, 87.1% (inactive) and 91.2% (inactive); in the test with TK-10 renal it was 96.4% (inactive) and 111% (inactive); in the test with ACHN renal, 103% (inactive) and 112% (inactive); with CAKI-1 renal, 112% (inactive); in the test with A498 renal, 96.1% (inactive). Moreover, the growth in the test with CCRF-CEM leukemia is 113% (inactive); with MOLT-4 leukemia, 92.8% (inactive) and 111% (inactive).
